Compound activity from PubChem.
Compounds with a hit are over-represented: about 3.4% of the library has one in this group of screens.
NTR1 ag = agonists of human NTR1, primary screen, imaging, U2OS cells, beta-arrestin-GFP, high content; hit rate 0.17% among 330,000; NTR1-U2OS beta-arrestin-GFP spot imaging, agonist mode; activation, % at 20 µM; AID 493036, 2011;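 active = activation at or above 40% of the spot to cytoplasm intensity ratio, with at least 20 cells analyzed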
Target sequence (P30989 whole entry, looked up): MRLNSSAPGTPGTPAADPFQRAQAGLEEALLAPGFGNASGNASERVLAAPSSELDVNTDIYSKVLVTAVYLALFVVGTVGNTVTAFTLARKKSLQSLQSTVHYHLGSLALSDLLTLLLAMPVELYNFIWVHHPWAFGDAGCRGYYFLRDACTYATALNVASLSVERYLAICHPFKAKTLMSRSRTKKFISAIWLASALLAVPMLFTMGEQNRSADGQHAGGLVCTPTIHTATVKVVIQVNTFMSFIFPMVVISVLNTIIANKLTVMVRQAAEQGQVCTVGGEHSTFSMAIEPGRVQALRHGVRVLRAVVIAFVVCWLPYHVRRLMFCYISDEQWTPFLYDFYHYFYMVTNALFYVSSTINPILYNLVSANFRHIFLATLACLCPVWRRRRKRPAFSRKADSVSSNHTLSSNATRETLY
MEKK3 PB1 HTS = modulators of MEKK3-MEK5 PB1 binding, primary screen, biochemical, wildtype MEKK3, multiplex bead flow cytometry, Alexa488-MEK5. Mitogen-activated protein kinase kinase kinase 3 (Homo sapiens), Q99759. bead-based flow cytometry, Alexa488-MEK5 binding to MEKK3; actives lie on both sides; 0 = blocked by unlabeled MEK5, 100 = vehicle. binding response (% of control), % at 10 µM. hit rate 1.4% among 290,000. AID 1529, 2009;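 active = binding response more than 3 SD above or below the average of its plate-row segment, actives on both sides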;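 also: Alexa488 bead fluorescence after subtracting the streptavidin-only scavenger bead signal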
MEKK2mut PB1 HTS = MEK5 binding signal on mutant MEKK2 PB1, primary screen, biochemical, multiplex bead flow cytometry, Alexa488-MEK5; Alexa488-MEK5 binding to MEKK2 mutant; AID 1530, 2009; hit rate 0.35% among 290,000; percent response, % at 10 µM; in the data active = percent response above about 24%, passing the limit was not always enough
ANO1 activ = TMEM16A chloride channel activators or potentiators, primary screen, cell-based, HTS. Anoctamin-1 (Mus musculus), Q8BHY3. HEK293 TMEM16A/YFP-H148Q/I152L, iodide quench fluorescence; active compounds read low. B-score at 10 µM. hit rate 0.3% among 340,000;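 active = fluorescence-ratio B-score plate-corrected deviation score at least 3 library SD below zero, with starting fluorescence score within 5 deviations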;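 also: channel opened by trigger with iodide after compound preincubation; score built on the fluorescence ratio of max minus min over baseline; more negative score means more quench and so TMEM16A activation or potentiation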
MEKK2wt PB1 HTS = modulators of MEK5 binding to wildtype MEKK2, primary screen, biochemical, multiplex bead flow cytometry, Alexa488-MEK5 | Mitogen-activated protein kinase kinase kinase 2 (Homo sapiens), Q9Y2U5 | AID 1531, 2009 | hit rate 1.1% among 290,000 | binding response (% of control), % at 10 µM | Alexa488-MEK5 binding to MEKK2 WT; actives lie on both sides; in the data active = binding response below about 67% or above about 130%
TMEM16A inh = TMEM16A chloride channel inhibitors, primary screen, cell-based, HTS; Anoctamin-1 (Mus musculus), Q8BHY3; HEK293 TMEM16A/YFP iodide influx fluorescence, ionomycin; normalized B-score (activity score, 25-100; higher = stronger inhibition) at 10 µM; hit rate 1.2% among 310,000; AID 588511, 2011;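 active = ratio plate-corrected score three or more library SD toward inhibition, starting fluorescence score within five deviations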;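 also: score derived from kinetic fluorescence span divided by baseline fluorescence per well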
MEKK2wt confirm = modulators of MEK5 binding to wildtype MEKK2, confirmation, biochemical, single concentration, multiplex bead flow cytometry. hit rate 2.4% among 5,900. Alexa488-MEK5 binding to MEKK2 WT; actives lie on both sides. binding response (% of control), % at 10 µM. shares compounds with MEKK3 PB1 HTS. AID 1892, 2009; in the data active = binding response below about 16% or above about 210%; inactive = in between
MEKK2mut-MEK5 = mutant MEKK2 PB1-MEK5 binding signal retest – biochemical, single concentration, multiplex bead flow cytometry, confirmation. Alexa488-MEK5 binding to MEKK2 mutant. hit rate 2% among 5,900. percent response, % at 10 µM. shares compounds with MEKK3 PB1 HTS; in the data active = percent response mostly above about 71%, no sharp cut-off; inactive = mostly below about 38%;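 also: higher means compound restores mutant binding toward wildtype level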
MEKK3 confirm = MEKK3 wild-type PB1 binding to MEK5, inhibitors, confirmation, biochemical, bead multiplex flow cytometry, single concentration, wildtype; shares compounds with MEKK3 PB1 HTS; Alexa488-MEK5 binding to MEKK3; active compounds read low; binding response (% of control), % at 10 µM; hit rate 1.8% among 5,900;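 active = binding response below 72% of control, or above a set upper limit, though filed actives all read lower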;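 also: lower values mean stronger disruption of MEK5 binding to MEKK3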
Numbers stand for hits; 0 = inactive; - = no result given; [ ] = remark or other dose.

SMILES | NTR1 ag | MEKK3 PB1 HTS | MEKK2mut PB1 HTS | ANO1 activ | MEKK2wt PB1 HTS | TMEM16A inh | MEKK2wt confirm | MEKK2mut-MEK5 | MEKK3 confirm
COc1ccc(-c2csc(N(CCCN(C)C)C(=O)c3ccc(Br)cc3)n2)cc1 | 0 | 0 | 0 | 0 | 142 | 0 | 0 | 0 | 0
COc1cccc2cc(C(=O)N(Cc3ccccc3)CC3CCCO3)c(=O)oc12 (stereo unspecified) | 0 | 124 | 0 | 0 | 0 | 0 | 0 | 0 | 0
Cc1ccc(C(C)C)c(OCC(=O)N/N=C/c2ccc(S(=O)(=O)O)o2)c1 | 0 | 130.0 | 0 | 0 | 0 | 0 | 0 | 0 | 0
O=C(NCC(=O)N1CCN(c2ccccc2O)CC1)c1ccc2c(c1)OCO2 | 0 | 0 | 0 | 0 | 0 | 0 | - | - | -
COc1ccc(Cl)cc1NC(=O)CN(C)C(=O)c1ccc2c(c1)CC(c1ccccc1)OC2=O (stereo unspecified) | 0 | - | - | 0 | - | - | - | - | -
CNC(=O)c1nn(-c2ccc(C)cc2)ccc1=O | 0 | 0 | 25.0 | 0 | 0 | 0 | 0 | 0 | 0
O=C(NCC(=O)N1CCN(c2ccc(C(F)(F)F)cn2)CC1)c1ccc(Br)o1 | 0 | - | - | 0 | - | - | - | - | -
O=C(N/N=C\C=C\c1ccco1)c1cc(-c2ccc3ccccc3c2)n[nH]1 | 0 | 132 | 0 | 0 | 0 | 0 | 0 | 0 | 0
CCS(=O)(=O)Nc1cccc(C2=NN(S(C)(=O)=O)C(c3ccccc3)C2)c1 (stereo unspecified) | 0 | 18[inhibitor] | 54 | -9.7 | 0 | 0 | 0 | 0 | 0
COC(=O)C1OC(OC2CC[C@]3(C)C(CC[C@@]4(C)[C@@H]3CC=C3[C@@H]5CC(C)(C)CC[C@]5(C(=O)OC5OC(CO)C(O)C(O)C5O)CC[C@]34C)C2(C)C)C(O)C(O)C1O[C@H]1OCC(O)C(O)C1O (stereo partly specified) | 0 | - | - | - | - | - | - | - | -
Cc1ccc(Cn2cnc3ccccc32)cc1C | 0 | 74.0[inhibitor] | 0 | 0 | 0 | 0 | 0 | 0 | 0
CN(N)C(=S)NCc1ccccc1 | 0 | 123 | 0 | 0 | 0 | 0 | 0 | 0 | 0
Cc1n[nH]c(=O)c2c(NC(=O)CSc3nn(-c4ccc(F)cc4)c(=S)s3)oc(C)c12 | 0 | - | - | 0 | - | 0 | - | - | -
COC(=O)Cn1c(=NC(=O)c2ccc(OC)cc2)sc2cc(OC)ccc21 | 0 | 0 | 0 | 0 | 0 | 0 | - | - | -
O=C(Nc1ccccc1)c1cccc(S(=O)(=O)Nc2ccccn2)c1 | 0 | 75.0[inhibitor] | 0 | 0 | 0 | 0 | 0 | 0 | 0
O=C(c1ccco1)N1CCN(CC(O)Cn2c3ccccc3c3ccccc32)CC1 (stereo unspecified) | 0 | 129.0 | 0 | 0 | 0 | 0 | 0 | 0 | 0
O=C(CSc1nnc(-c2ccco2)o1)N1CCN(c2ccccc2)CC1 | 0 | 136 | 0 | 0 | 0 | 0 | 0 | 0 | 0
CCN(C(=O)CSc1ncccn1)C1CCS(=O)(=O)C1 (stereo unspecified) | 0 | 0 | 0 | 0 | 0 | 0 | - | - | -
O=c1c(Cl)c(Cl)cnn1-c1ccccc1 | - | 133 | 0 | 0 | 0 | - | 0 | 0 | 0
COc1cc(OC)c2c(-c3ccccc3)cc(=O)oc2c1C(CCN1CCCC1)c1ccc2c(c1)OCO2 (stereo unspecified) | 0 | 128 | 0 | 0 | 175 | 0 | 0 | 0 | 0
CCc1ccc(CCN2C(=O)c3ccccc3C2=O)nc1 | 0 | 75.0[inhibitor] | 0 | 0 | 0 | 0 | 0 | 0 | 0
Cc1ccc(C(=O)NCC(=O)OCc2csc(-c3ccccc3)n2)cc1 | 0 | 0 | 0 | 0 | 0 | 0 | - | - | -
CSc1nc(NCCCN(C)C)c2c3c(sc2n1)CN(C)CC3 | 0 | 0 | 30.0 | - | 138.0 | 0 | 0 | 0 | 0
CN(C)c1ccc(C(=O)/C=C/c2ccc(Br)cc2)cc1 | 0 | 0 | 0 | 0 | 0 | 0 | - | - | -
OCC1OC(n2ccc3c(SCc4ccccc4)ncnc32)C(O)C1O (stereo unspecified) | - | - | - | 0 | - | - | - | - | -
SMILES | NTR1 ag | MEKK3 PB1 HTS | MEKK2mut PB1 HTS | ANO1 activ | MEKK2wt PB1 HTS | TMEM16A inh | MEKK2wt confirm | MEKK2mut-MEK5 | MEKK3 confirm
COc1ccc(N(Cc2nnc3n2CCCCC3)C(=O)Nc2ccccc2)cc1 | 0 | 0 | 0 | 0 | 0 | 0 | - | - | -
Cc1c(CC(=O)N2CCC(C(N)=O)CC2)c(=O)oc2cc3c(cc12)CCC1(CCCCC1)O3 | 0 | 0 | 0 | 0 | 0 | 0 | - | - | -
CCOc1ccccc1/C=N/N1CCN(Cc2ccccc2)CC1 | 0 | 0 | 0 | 0 | 0 | 0 | - | - | -
O=C(NCCCN1CCCC1)c1ccc2c(c1)N(Cc1cccc(Cl)c1)C(=O)c1ccccc1S2=O (stereo unspecified) | 0 | 0 | 0 | 0 | 0 | 0 | - | - | -
Cc1cc(NS(=O)(=O)c2ccc(NC(=O)C(F)(F)F)cc2)nc(C)n1 | 0 | 0 | 0 | 0 | 0 | 0 | - | - | -
CCN(CC)CCN(C(=O)c1ccc(Br)s1)c1nc2cc3c(cc2s1)OCCO3 | 0 | 0 | 0 | 0 | 138 | 0 | 0 | 0 | 0
COc1cccc(Nc2ncnc3ccccc23)c1 | 0 | 0 | 0 | 0 | 0 | 0 | - | - | -
CC(c1ccccc1)C1OCC(C[N+]2(C)CCCCC2)O1 (stereo unspecified) | 0 | 43[inhibitor] | 0 | 0 | 47[inhibitor] | 0 | 0 | 0 | 0
CNC[C@@H](Cc1ccccc1)NC[C@@H](CC1CCCCC1)NCCCc1ccccc1 | 0 | 0 | 44 | 0 | 244 | 0 | 0 | 0 | 0
Cc1[nH]n(-c2ccccc2)c(=O)c1/C=N/NC(=O)COc1ccccc1[N+](=O)[O-] | 0 | 158.0 | 0 | 0 | 0 | 0 | 0 | 0 | 0
O=C(Cn1nc(-c2ccccc2)ccc1=O)NCC1CCCO1 (stereo unspecified) | 0 | 0 | 0 | 0 | 0 | 0 | - | - | -
Cc1ccc[n+](CC(=O)Nc2c(Cl)cc(Cl)cc2Cl)c1 | 0 | 68[inhibitor] | 0 | 0 | 0 | 0 | 0 | 0 | 0
Cc1ccc(CNC(=O)C2CC(=O)N(CCC(C)C)C2)cc1 (stereo unspecified) | 0 | 5.0[inhibitor] | 0 | 0 | 8.0[inhibitor] | 0 | 0 | 0 | 0
COc1ccc(C(=O)NCc2csc(C(C)C)n2)cc1OC1CCN(C(C)=O)CC1 | 0 | 0 | 0 | 0 | 0 | 0 | - | - | -
